Counter-ions that a name gives are not always drawn. A number with no mark means an inactive call.
What follows are compounds tested on Mel-DCC-11-R (assay: cell viability relative to DMSO control (fraction of DMSO control); higher = less cytotoxic, active = 0.8 or less). Conditions: 1 µM; 120 h; vemurafenib co-treatment 0 µM.
Experimental: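 Same 315-drug TargetMol library at 1 µM in duplicate, 120 h, ATPlite luminescence normalised to DMSO controls, on the vemurafenib-resistant subline Mel-DCC-11-R cultured alone or with 8 µM vemurafenib co-treatment (Mel-DCC-11-R + V).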

Row | Compound | cell viability
1 | O=C(Nc1c(Cl)cncc1Cl)c1ccc(OC(F)F)c(OCC2CC2)c1 [Roflumilast] | 1.15
2 | CN(C)CCOc1ccc(/C(=C(/CCCl)c2ccccc2)c2ccccc2)cc1.O=C(O)CC(O)(CC(=O)O)C(=O)O [Toremifene citrate] | 0.981
3 | CC[C@@H](CO)NCCN[C@@H](CC)CO.Cl.Cl [Ethambutol dihydrochloride] | 0.965
4 | CCc1cnn2c(NCc3ccc[n+]([O-])c3)cc(N3CCCC[C@H]3CCO)nc12 [Dinaciclib] | 0.062 (active)
5 | Cc1ccc(-c2ncc(Cl)cc2-c2ccc(S(C)(=O)=O)cc2)cn1 [Etoricoxib] | 1.11
6 | Nc1nc(F)nc2c1ncn2[C@@H]1O[C@H](CO)[C@@H](O)[C@@H]1O [Fludarabine] | 1.2
7 | CNC(=O)c1ccc(N2C(=S)N(c3cnc(C#N)c(C(F)(F)F)c3)C(=O)C23CCC3)cc1F [Apalutamide] | 0.958
8 | C[C@H](Nc1ncnc2nc[nH]c12)c1cc2cccc(Cl)c2c(=O)n1-c1ccccc1 [Duvelisib] | 1.21
9 | COC(=O)[C@]12CCC(C)(C)C[C@H]1[C@H]1C(=O)C=C3[C@@]4(C)C=C(C#N)C(=O)C(C)(C)[C@@H]4CC[C@@]3(C)[C@]1(C)CC2 [Bardoxolone Methyl] | 0.833
10 | S=c1nc[nH]c2nc[nH]c12 [Mercaptopurine] | 0.876
11 | O.S=c1nc[nH]c2nc[nH]c12 [6-Mercaptopurine monohydrate] | 0.725 (active)
12 | O=S(=O)([O-])CCS.[Na+] [Mesna] | 1.11
13 | COC(=O)C[C@](O)(CCCC(C)(C)O)C(=O)O[C@@H]1C(OC)=CC23CCCN2CCc2cc4c(cc2[C@H]13)OCO4 (stereo not given in full) [Homoharringtonine] | 0.0454 (active)
14 | CN(C)CCOc1ccc(/C(=C(/CCCl)c2ccccc2)c2ccccc2)cc1 [Toremifene] | 0.887
15 | COC(=O)/C=C/C(=O)OC [Dimethyl fumarate] | 1.06
16 | CC(C)Cn1cnc2c(N)nc3ccccc3c21 [Imiquimod] | 0.897
17 | COc1cc(Nc2c(C#N)cnc3cc(OCCCN4CCN(C)CC4)c(OC)cc23)c(Cl)cc1Cl [Bosutinib] | 0.914
18 | COc1cc(NS(C)(=O)=O)ccc1Nc1c2ccccc2nc2ccccc12 [Amsacrine] | 1.06
19 | C=CC(=O)Nc1cccc(Nc2nc(Nc3ccc(N4CCN(C(C)=O)CC4)cc3OC)ncc2C(F)(F)F)c1 [Rociletinib] | 0.855
20 | CCCCCCCCCCCCCCCCOP(=O)([O-])OCC[N+](C)(C)C [Miltefosine] | 0.843

Same assay, conditions: 1 µM; 120 h; vemurafenib co-treatment 8 µM

Row | Compound | cell viability
21 | O=C(Nc1c(Cl)cncc1Cl)c1ccc(OC(F)F)c(OCC2CC2)c1 [Roflumilast] | 1.31
22 | CN(C)CCOc1ccc(/C(=C(/CCCl)c2ccccc2)c2ccccc2)cc1.O=C(O)CC(O)(CC(=O)O)C(=O)O [Toremifene citrate] | 1.19
23 | CC[C@@H](CO)NCCN[C@@H](CC)CO.Cl.Cl [Ethambutol dihydrochloride] | 1.08
24 | CCc1cnn2c(NCc3ccc[n+]([O-])c3)cc(N3CCCC[C@H]3CCO)nc12 [Dinaciclib] | 0.0642 (active)
25 | Cc1ccc(-c2ncc(Cl)cc2-c2ccc(S(C)(=O)=O)cc2)cn1 [Etoricoxib] | 1.06
26 | Nc1nc(F)nc2c1ncn2[C@@H]1O[C@H](CO)[C@@H](O)[C@@H]1O [Fludarabine] | 0.977
27 | CNC(=O)c1ccc(N2C(=S)N(c3cnc(C#N)c(C(F)(F)F)c3)C(=O)C23CCC3)cc1F [Apalutamide] | 1.1
28 | C[C@H](Nc1ncnc2nc[nH]c12)c1cc2cccc(Cl)c2c(=O)n1-c1ccccc1 [Duvelisib] | 0.864
29 | COC(=O)[C@]12CCC(C)(C)C[C@H]1[C@H]1C(=O)C=C3[C@@]4(C)C=C(C#N)C(=O)C(C)(C)[C@@H]4CC[C@@]3(C)[C@]1(C)CC2 [Bardoxolone Methyl] | 0.578 (active)
30 | S=c1nc[nH]c2nc[nH]c12 [Mercaptopurine] | 0.993
31 | O.S=c1nc[nH]c2nc[nH]c12 [6-Mercaptopurine monohydrate] | 0.881
32 | O=S(=O)([O-])CCS.[Na+] [Mesna] | 1.08
33 | COC(=O)C[C@](O)(CCCC(C)(C)O)C(=O)O[C@@H]1C(OC)=CC23CCCN2CCc2cc4c(cc2[C@H]13)OCO4 (stereo not given in full) [Homoharringtonine] | 0.0543 (active)
34 | CN(C)CCOc1ccc(/C(=C(/CCCl)c2ccccc2)c2ccccc2)cc1 [Toremifene] | 1.26
35 | COC(=O)/C=C/C(=O)OC [Dimethyl fumarate] | 1.13
36 | CC(C)Cn1cnc2c(N)nc3ccccc3c21 [Imiquimod] | 1.07
37 | COc1cc(Nc2c(C#N)cnc3cc(OCCCN4CCN(C)CC4)c(OC)cc23)c(Cl)cc1Cl [Bosutinib] | 1.14
38 | COc1cc(NS(C)(=O)=O)ccc1Nc1c2ccccc2nc2ccccc12 [Amsacrine] | 0.539 (active)
39 | C=CC(=O)Nc1cccc(Nc2nc(Nc3ccc(N4CCN(C(C)=O)CC4)cc3OC)ncc2C(F)(F)F)c1 [Rociletinib] | 0.836
40 | CCCCCCCCCCCCCCCCOP(=O)([O-])OCC[N+](C)(C)C [Miltefosine] | 0.936
